According to PubChem BioAssay (NCATS):
Inconclusive results are not listed. The source made the active and inactive calls. Calls follow the shape of the dose curve; as a rule, active = well fitted inhibition curve with a large enough effect; inconclusive = small, poorly fitted or top-dose-only effect; inactive = flat fitted curve, though single readings scatter.

Key:
Test in all cases: qHTS profiling for inhibitors of Plasmodium falciparum proliferation (AID 504749); also: nearly all actives have a fitted effect of over 60% in size
Details in all cases: P. falciparum in erythrocytes, SYBR Green DNA, 72 h; series mostly up to 28.7 µM
[1] = test system: CP250
Method in brief: (§1)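 P. falciparum-infected erythrocytes (0.3% parasitemia, 2.5% hematocrit final) were exposed to compounds for 72 h at 37 C in 5% CO2, then lysed with SYBR Green buffer overnight at room temperature; parasite DNA fluorescence was normalized to artemisinin and DMSO controls.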

[2] = test system: CP252
Method in brief: as §1

[3] = test system: CP256
Method in brief: as §1

[4] = test system: CP260
Method in brief: as §1

[5] = test system: CP262
Method in brief: as §1

[6] = test system: CP265
Method in brief: as §1

[7] = test system: CP266
Method in brief: as §1

[8] = test system: CP268
Method in brief: as §1

[9] = test system: CP269
Method in brief: as §1

[10] = test system: CP286
Method in brief: as §1

Measured: Potency
Potency is read from the fitted curve at half-maximal effect.

O=c1[nH]c(=O)n([C@H]2C[C@H](O)[C@@H](CO)O2)cc1Br
inactive: all assays above

Cc1cc(C)c(/C=C2\C(=O)Nc3ccccc32)[nH]1
inactive: all assays above

COc1cc2c(cc1OC)-c1cc(=Nc3c(C)cc(C)cc3C)n(C)c(=O)n1CC2
active: [1] 3.55 µM | [2] 11.2 µM | [3] 4.47 µM | [4] 3.16 µM | [5] 4.78 µM | [6] 7.94 µM | [7] 6.75 µM | [8] 1.51 µM | [9] 4.78 µM | [10] 2 µM

CSc1ccc(C(=O)c2[nH]c(=O)[nH]c2C)cc1
inactive: all assays above

NC(=Nc1ccccc1)Nc1ccccc1
inactive: all assays above

COCC(=O)O[C@]1(CCN(C)CCCc2nc3ccccc3[nH]2)CCc2cc(F)ccc2[C@@H]1C(C)C
active: [1] 4.47 µM | [2] 4.47 µM | [3] 4.47 µM | [4] 1.58 µM | [5] 6.75 µM | [6] 4.47 µM | [7] 6.75 µM | [8] 5.36 µM | [9] 2.69 µM | [10] 1.58 µM

FC(F)(F)c1ccccc1-n1ccnc1
inactive: all assays above

O=C(O)CCCCCCCC(=O)O
inactive: all assays above

Cc1nnc(SCC2=C(C(=O)O)N3C(=O)[C@@H](NC(=O)Cn4cnnn4)[C@H]3SC2)s1
inactive: all assays above

CCNC(=O)N1CCN(CCCC(c2ccc(F)cc2)c2ccc(F)cc2)CC1
active: [1] 1 µM | [2] 3.98 µM | [3] 0.794 µM | [4] 3.16 µM | [5] 3.01 µM | [6] 0.794 µM | [7] 6.01 µM | [8] 2.39 µM | [9] 5.36 µM | [10] 2.24 µM

O=C(CCNNC(=O)c1ccncc1)NCc1ccccc1
inactive: all assays above

CN=C(NC#N)NCCSCc1nc[nH]c1C
inactive: all assays above

NC(=O)c1ncn([C@@H]2O[C@H](CO)[C@@H](O)[C@H]2O)c1O
inactive: all assays above

OCCN1CCN(CCCN2c3ccccc3C=Cc3ccccc32)CC1
active: [1] 6.31 µM | [2] 6.31 µM | [3] 3.55 µM | [4] 5.01 µM | [5] 6.75 µM | [6] 4.47 µM | [7] 13.5 µM | [8] 13.5 µM | [9] 9.53 µM | [10] 7.08 µM

c1cnc(N2CCN(Cc3ccc4c(c3)OCO4)CC2)nc1
inactive: all assays above

O=C(O)CP(=O)(O)O
inactive: all assays above

C[N+](C)(C)CCCCCCCCCC[N+](C)(C)C
active: [1] 7.08 µM | [2] 3.98 µM | [3] 2.51 µM | [4] 2.24 µM | [5] 1.69 µM | [6] 2.82 µM | [7] 4.78 µM | [8] 4.78 µM | [9] 3.38 µM | [10] 4.47 µM

Nc1nc(N)c2nc(-c3ccccc3)c(N)nc2n1
inactive: all assays above

C[C@H](CS)C(=O)N1CCC[C@H]1C(=O)O
inactive: all assays above

COc1ccc(CN(CCN(C)C)c2ccccn2)cc1
not listed: [6] | [7]
inactive: all other assays above
